# IL-1B inflam inh: blocks inflammasome-driven IL-1 beta release; 360,000 tested, 4.7% active; AID 743279; THP-1 LPS/ATP IL-1B secretion, AlphaLISA, 16 h; hits give low values; activity change, % at 57.5 µM; in the data active means activity change below about -50%; inconclusive means mostly about -30% to -49%
#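 THP-1 cells pretreated 1 hr with compounds (up to 57.5 uM final), then stimulated with LPS (250 ng/mL final) plus ATP (1.25 mM final); secreted IL-1B measured by AlphaLISA after 16 hr, decreased signal indicating inhibition.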
# HT1080NT lethal: kills 2HG-producing HT-1080-NT fibrosarcoma cells; HT-1080-NT fibrosarcoma viability, CellTiter-Glo ATP luminescence, 48 h; Potency, µM (highest dose often 46.1 µM), for inactives: top-dose activity, negative = less viability, actives largely listed as cytotoxic; 360,000 tested, 1.6% active; AID 686970;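 further: NT is the 2HG producing partner of a matched IDH1 knockdown line; potency means the concentration at half of the fitted maximal effect; 0% = DMSO-treated cells and -100% = media-only wells without cells; nearly all actives have a fitted effect of over 55% in size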
#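 Compounds were tested in concentration-response format on HT-1080-NT cells for 48 hours at 37 degrees C. Cell viability came from CellTiter-Glo luminescence; curves were classified by r2, response magnitude and activity.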
# ELG1 repair inh: blocks ELG1-dependent DNA repair in HEK293T cells; 330,000 tested, 2.3% active; AID 504467; HEK293T ELG1-luciferase reporter, luminescence, 16 h; DNA damage induced by 5-fluorouridine; Potency, µM (top dose mostly 46.1 µM), for inactives: at the highest dose activity change, negative = inhibition, actives largely listed as inhibitors; further: potency means the concentration at half of the fitted maximal effect; nearly all actives have a fitted effect of over 55% in size
#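 In this reporter screen, reduction of luminescence relative to DMSO vehicle indicated activity. Compounds and 5-fluorouridine were added together to 2,000 cells per well, incubated for 16 hr at 37 °C, then developed with ONE-Glo.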
# DT40 TDP1 no CPT: qHTS for Inhibitors of human tyrosyl-DNA phosphodiesterase 1 (TDP1): qHTS in cells in absence of CPT; Potency, µM (titrated, usually from 46.2 µM), inactives show top-dose activity change, negative = growth inhibition, hits mostly inhibitors; DT40 Tdp1-/- hTDP1 cells, no CPT, ATP luminescence, 48 h; 420,000 tested, 15% active; AID 686978, 2013; further: potency means the concentration at half of the fitted maximal effect; nearly all actives have a fitted effect of over 55% in size
#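 Camptothecin absent (DMSO only). Human TDP1-complemented DT40 knockout cells, 400 cells/well, 37 °C for minimum 48 hr; ATP measured via CellTiter-Glo, 30 min dark incubation, luminescence.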
# HT1080 IDH1KD tx: HT-1080 IDH1 knockdown cell toxicity (counter line) | HT-1080 IDH1 knockdown viability, ATP luminescence, 48 h | Potency, µM (doses to about 46.1 µM), for the others: top-dose activity, negative = toxicity, hits mostly cytotoxic | 360,000 tested, 2% active | AID 686971;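 further: potency means the concentration at half of the fitted maximal effect; 0% = DMSO wells and -100% = cell-free medium wells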
#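 IDH1KD HT-1080 cells, 750/well, RPMI + 5% FBS; compound pinned after 2 h settling; 48 h, 37 °C; CellTiter-Glo luminescence; % activity normalised to DMSO and no-cell wells; curves fitted, classed by r2 and efficacy.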
# DT40 TDP1 CPT: DT40-hTDP1 cell growth loss with CPT; chicken DT40 Tdp1-/-;hTDP1 cells + 20 nM CPT, ATP luminescence, 48 h; Potency, µM (doses to about 46.2 µM), without a hit: at the highest dose activity change, negative = growth inhibition, most hits filed as inhibitors; 420,000 tested, 12% active; AID 686979; further: potency means the concentration at half of the fitted maximal effect; nearly all actives have a fitted effect of over 55% in size
#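 Chicken DT40 Tdp1-/- cells stably complemented with human TDP1 were seeded at 400 cells/well in medium containing 20 nM camptothecin, exposed to pin-transferred compounds, and grown at 37 °C for at least 48 hr. Viability was read as ATP luminescence.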
# Starred values were filed as active, the others as inactive; ? = inconclusive; / = not tested or not shown; [ ] = another dose, or the depositor's remark. Sampled rows, rich in hits. Any-hit rate of the full collection: about 19%. Unless noted, the call rests on the fitted dose curve; in most records, active means well fitted curve in the direction sought with a large enough effect; inconclusive means small, poorly fitted or top-dose-only effect, or another doubt; inactive means no such curve, though single readings can be large; an effect the other way counts as inactive or inconclusive. Unless noted, on the % scale 0 is the no-effect control and ±100 the full control effect.
SMILES,IL-1B inflam inh,HT1080NT lethal,ELG1 repair inh,DT40 TDP1 no CPT,HT1080 IDH1KD tx,DT40 TDP1 CPT
Cc1ccc(Sc2ncccc2C(=O)NCC(c2ccc(F)cc2)N2CCOCC2)c(C)c1 (stereo not given),-5,0%,?,?,-14%,15µM*
COc1ccc2c(CN(C)c3ccccc3)cc(=O)oc2c1,-3,-2%,7%,?,-1%,29µM*
Cc1cc(C)nc(-c2cccc3c2OC(CNC(=O)c2ccc(Cn4nc(C)cc4C)cc2)C3)n1 (stereo not given),/,/,/,-22%,/,26%[9.04 µM]
CCN1C(=O)C(=O)N(Cc2ccc(OC)c(F)c2)C1=O,-4,0%,2%,?,17%,-9%
CC(C)N(CCCNC(=O)c1nn(C)c2c1CS(=O)(=O)c1ccccc1-2)Cc1ccccc1,4,-5%,14%,-3%,-3%,16µM*
O=C(N/N=C/c1ccccc1O)c1ccc2c(c1)OCO2,93,?,?,4.1µM*,?,5.2µM*
CC(=O)Nc1ccc(C(=O)N2CCCc3ccccc32)cc1,25,9%,0%,-1%,1%,-1%
Cc1cc(C)c(NC(=O)CCN2CCN(Cc3ccccc3)CC2)c(C)c1,-3,-17%,/,16µM*,-18%,?
c1ccc(CNc2nc(NCc3ccccc3)c3ccccc3n2)cc1,-100*,15µM*,-23%,5.2µM*,7.3µM*,5.8µM*
COc1cnc(-c2ccccn2)nc1Oc1ccc(Cl)cc1,-25,-5%,?,1.5µM*,-12%,1.6µM*
CCC(C)(C)n1nnnc1CN(Cc1ccc(Cl)cc1)Cc1ccco1,-26,-4%,?,?,-2%,?
CCCCC[C@H]1CN(CCCC)C(=O)[C@@H]1CC(=O)NCc1ccc(OC)cc1,-21,2%,-5%,?,11%,?
CC(C)N(C(=O)CSc1nc2ccccc2n1Cc1ccccc1)C(C)C,9,5%,?,?,3%,?
CCCN1CCN(c2ncnc3c2nnn3Cc2ccccc2)CC1,23,-16%,-19%,21µM*,?,16µM*
Cc1cc(C)c(S(=O)(=O)Nc2ccc(C(=O)O)cc2)cc1S(=O)(=O)Nc1ccc(C(=O)O)cc1,23,7%,/,-13%,15%,0%
C/C(=N\Nc1cc(C)nc(-c2ccccc2)n1)c1cccc([N+](=O)[O-])c1,-29,1%,15µM*,?,-10%,21µM*
CCSc1nnc(-c2ccc(Cl)cc2)c2ccccc12,-4,2%,3%,?,2%,?
CN(C(=O)COc1ccc([N+](=O)[O-])cc1)C1CCS(=O)(=O)C1 (stereo not given),45,1%,-4%,-11%,6%,2%
Cc1ccc(NC(=O)COc2ccccc2)cc1S(=O)(=O)N1CCCCC1,-1,5%,/,?,-17%,-5%
COC(=O)Cn1c(=O)c2c(nc3n2CCCN3CCc2ccc(OC)c(OC)c2)n(C)c1=O,-15,-5%,-8%,-8%,-10%,-8%
COC(=O)C1(CC2CC(c3ccncc3)=NO2)CCN(C(=O)OC(C)(C)C)CC1 (stereo not given),8,8%,4%,21µM*,6%,?
Cc1nc2nc(NC(=O)c3ccccc3F)[nH]n2c(=O)c1Cl,/,/,/,1%,/,-3%
O=C(Cc1csc(-c2ccccc2)n1)NCc1cccs1,31,-3%,18%,-7%,0%,4%
Cc1ccc(S(=O)(=O)N2CCC(=O)N(CCOCc3cccc(C)c3)CC2)cc1,-9,4%,-7%,?,-3%,10µM*
Cc1cc(C)n(-c2cc(C(C)(C)C)nc3c(-c4ccccc4)cnn23)n1,/,?,?,?,?,-21%
SMILES,IL-1B inflam inh,HT1080NT lethal,ELG1 repair inh,DT40 TDP1 no CPT,HT1080 IDH1KD tx,DT40 TDP1 CPT
O=c1oc2ccccc2cc1-c1nc2c(s1)CCCC2,26,-2%,?,?,-3%,?
CNc1nc(-c2ccccn2)nnc1-c1ccccc1,50,?,-10%,22µM*,?,?
CCCCCn1c(-c2ccco2)nc2nc3ccccc3nc21,-16,1%,?,?,-6%,?
Cc1cccc(OC(C)C(=O)N2CCCN(C)CC2)c1C (stereo not given),0,8%,12%,1%,17%,1%
CC[C@]12c3[nH]c4cc(CCC(=O)N(C)C)ccc4c3CCN1C(=O)[C@@H](CC(=O)NCc1ccc(OC)c(OC)c1)C[C@@H]2C(=O)N1CCN(C(=O)C2CC2)CC1,-24,1%,-1%,5%,7%,?
COc1ccc(OC)c(NC(=O)CSc2c3c(nc4ccccc24)CCCC3)c1,/,/,/,7.3µM*,/,?
COc1ccc2cc3cc(C(=O)N4CCN(Cc5ccc6c(c5)OCO6)CC4)oc3nc2c1,-65*,-28%,23µM*,?,?,?
CSc1ccc(/C=C(\C#N)C(=O)NC2CCCCC2C)cc1 (stereo not given),-120*,?,-16%,10µM*,?,?
OCCN1CCN(c2ncnc3c2ncn3[C@H]2CN(Cc3ccc4c(c3)OCO4)C[C@@H](CO)O2)CC1,25,?,/,?,7%,-36%
O=[N+]([O-])c1ccc(C[n+]2ccc(Cc3ccccc3)cc2)cc1,-4,?,?,10µM*,-25%,18µM*
CCOC(=O)c1sc2nc(C)nc(NC3CCC(O)CC3)c2c1C (stereo not given),-2,0%,-4%,-6%,10%,-24%
CCN(Cc1cc(OC)c(OC)c(OC)c1)C(=S)Nc1cccc(SC)c1,40,-20%,?,23µM*,-22%,?
O=C(CCC1CCCN(C(=O)C2=CCCC2)C1)N1CCN(c2ccccn2)CC1 (stereo not given),1,22%,10%,23µM*,12%,-21%
